# PubChem BioAssay
# Activity calls are given as the source filed them.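 How the source made its calls, unless noted: active means visual image review flags a hit and inhibition of aggregation exceeds 20%; inconclusive means visual hit but inhibition at or below 20%; inactive means no hit on visual image review.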
# Tests used:
# [1] = inhibitors of TNFa-induced NFkB p65 translocation, primary screen, imaging, HUVEC, MLSMR starter and 10KST1 sets (AID 438;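 active means inhibition above 20% together with a positive visual image hit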;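 further: compound added about 3h40 before a 20 min TNFalpha stimulation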;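 on inhibition: signal is the nuclear over cytoplasmic p65 intensity ratio per well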); conditions: HUVEC TNFa-induced p65 nuclear translocation; cell count: measured here: nuclei count (cytotoxicity indicator), at 2.08 µM; inhibition: at 2 µM, stronger effect = higher value, 0% TNFa-plus-vehicle, 100% no-TNFa wells
# [2] = inhibitors of mutant huntingtin aggregation, primary screen, imaging, exon1htt(103Q)mCFP cells, high-content imaging (AID 483); conditions: exon1htt(103Q)mCFP cell line, aggregate imaging, at 2 µM; inhibition of aggregation: stronger effect = higher value; nuclei count: measured here: cell count, toxicity;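 further: compound exposure lasted 3 days before fixation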;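 on nuclei count: percent of the per-plate median nuclei count of sample wells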
# [3] = inhibitors of E-selectin induction by TNFa, primary screen, imaging, HUVEC, immunofluorescence, MLSMR starter and 10KST1 sets (AID 487;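 active means visually confirmed hit in the image check and inhibition above 20%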;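 on inhibition: signal is fraction of cell area covered by stained E-selectin grains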;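 on nuclei count: 100% = median nuclei count of all wells on the same plate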); conditions: HUVEC TNFalpha-induced E-selectin immunofluorescence imaging, at 2 µM; inhibition: stronger effect = higher value; nuclei count: measured here: cell number, toxicity
# [4] = molecular target: Voltage-gated potassium channel subunit beta-2 (Rattus norvegicus) (UniProt P62483); assay: KvBeta enzyme negative modulators, primary screen, biochemical, NADPH fluorescence (AID 622;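 active means fluorescence slope higher than the sample average by over 3 SD, cut at about -0.22 in these data, passing the limit was not always enough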;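 further: slope of raw intensity against log time taken from 70 to 1610 s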); conditions: recombinant KvBeta, 4-cyanobenzaldehyde reduction, at 10 µM, stronger effect = higher value
# Sequence of Voltage-gated potassium channel subunit beta-2 (Rattus norvegicus) (P62483 whole entry, looked up): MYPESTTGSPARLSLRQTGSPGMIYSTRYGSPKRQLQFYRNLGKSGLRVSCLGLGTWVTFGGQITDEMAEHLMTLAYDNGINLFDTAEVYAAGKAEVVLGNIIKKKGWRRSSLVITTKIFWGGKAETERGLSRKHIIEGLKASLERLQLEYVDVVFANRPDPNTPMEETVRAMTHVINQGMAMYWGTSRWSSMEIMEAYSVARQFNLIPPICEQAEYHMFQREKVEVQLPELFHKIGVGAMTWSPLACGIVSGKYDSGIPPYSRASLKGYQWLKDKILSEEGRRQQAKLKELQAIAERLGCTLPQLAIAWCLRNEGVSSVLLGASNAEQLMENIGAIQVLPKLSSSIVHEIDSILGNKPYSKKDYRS
# [5] = molecular target: Voltage-gated potassium channel subunit beta-2 (Rattus norvegicus) (UniProt P62483); assay: KvBeta positive modulators, primary screen, biochemical, NADPH fluorescence (AID 623;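 active means NADPH fluorescence slope more negative than the mean of all samples by about 3 SD, 99.7% confidence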;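 further: fluorescence intensity change per second fitted from 20 to 320 s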); conditions: Recombinant KvBeta, NADPH fluorescence decrease slope, 10 min; at 10 µM; stronger effect = lower value
# [6] = molecular target: Alpha-2C adrenergic receptor (Homo sapiens) (UniProt P18825); assay: modulators of alpha2C/GIRK thallium flux, primary screen, cell-based, HEK293 alpha2C/GIRK1/2 (AID 624;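 active means fluorescence slope after compound addition differing from the mean of all screened samples at 99.7% confidence, in either direction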;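 further: slope of fluorescence ratio to pre-addition baseline per second over 15 to 24 s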); conditions: thallium flux BTC fluorescence, at 10 µM, actives lie on both sides
# Sequence of Alpha-2C adrenergic receptor (Homo sapiens) (P18825 whole entry, looked up): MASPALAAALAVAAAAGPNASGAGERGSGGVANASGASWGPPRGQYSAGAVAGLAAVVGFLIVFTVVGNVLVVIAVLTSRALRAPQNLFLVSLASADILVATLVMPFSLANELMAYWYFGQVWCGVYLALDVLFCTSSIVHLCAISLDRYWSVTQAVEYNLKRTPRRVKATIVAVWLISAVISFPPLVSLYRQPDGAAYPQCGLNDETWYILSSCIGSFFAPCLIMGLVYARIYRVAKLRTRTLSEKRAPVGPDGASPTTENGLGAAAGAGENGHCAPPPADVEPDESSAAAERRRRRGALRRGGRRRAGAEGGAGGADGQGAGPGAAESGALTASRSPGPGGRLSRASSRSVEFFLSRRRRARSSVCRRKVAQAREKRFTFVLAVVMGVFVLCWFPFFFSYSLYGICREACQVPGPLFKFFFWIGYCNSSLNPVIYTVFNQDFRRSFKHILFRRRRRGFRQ
# [7] = inhibitors of Sendai virus-induced IRF3 signaling, primary screen, TLR/RLR signaling modifier project, cell-based, Sendai virus stimulus, luciferase, 10K MLSCN set (AID 602276;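 active means inhibition at or above 50% at 10 µM; inactive means inhibition below 50%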;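 further: firefly luciferase from ISG56 promoter only with Renilla not read in this screen; 0% = Sendai virus plus DMSO and 100% = medium plus DMSO without virus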); conditions: HEK293 RL24 IRF3 luciferase reporter, at 10 µM, stronger effect = higher value
# [8] = inhibitors of poly I:C-induced TLR3 signaling, primary screen, cell-based, poly I:C stimulus, luciferase, 10K MLSCN set (AID 602277;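 active means inhibition of the reporter signal at or above 50%; inactive means inhibition below 50%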); conditions: HEK293-TLR3 RL24 IRF3 luciferase reporter, at 10 µM, stronger effect = higher value
SMILES,cell count [1],inhibition [1],inhibition of aggregation [2],nuclei count [2] [%],inhibition [3],nuclei count [3] [%],fluorescence slope [4],NADPH fluorescence slope [5],slope [6],inhibition [7],inhibition [8]
O=c1cc(C(F)F)oc2c1ccc1ccccc12,398,-4% (inactive),14.2% (inactive),94,-244% (inactive),99.4,-0.349 (inactive),-1.6e-05 (inactive),0.00247 (inactive),9.69% (inactive),19.9% (inactive)
CCN(CC)C(=O)Cn1ncc2c1-c1ccccc1OC2,597,0.5% (inactive),-64.7% (inactive),102,-54.6% (inactive),123,-0.588 (inactive),-4.7e-05 (inactive),0.00665 (inactive),7.79% (inactive),16.3% (inactive)
COc1ccc(CCNC(=O)CSc2nnc(CNc3ccc(Cl)cc3)o2)cc1OC,241,-3.2% (inactive),33.1% (active),72.1,10.2% (inactive),63.5,-0.594 (inactive),-1.9e-05 (inactive),0.0062 (inactive),11.9% (inactive),19.4% (inactive)
COc1ccccc1OCC(=O)Nc1ccc(S(=O)(=O)Nc2nc(C)cc(C)n2)cc1,376,0% (inactive),-13.8% (inactive),102,-84% (inactive),121,-0.335 (inactive),-6.1e-05 (inactive),0.00524 (inactive),11.5% (inactive),17.1% (inactive)
NC(=O)C1(N2CCCCC2)CCN(C(=O)Nc2ccccc2C(F)(F)F)CC1,312,-3.2% (inactive),14.4% (inactive),91.9,-133% (inactive),142,-0.445 (inactive),6.2e-06 (inactive),0.00567 (inactive),11.1% (inactive),31.2% (inactive)
COc1ccc(NC(=O)CC2Oc3ccccc3NC2=O)cc1 (configuration not stated),560,8.3% (inactive),-0.3% (inactive),92.4,-48.1% (inactive),122,-0.556 (inactive),-3.2e-05 (inactive),0.00626 (inactive),4.81% (inactive),31.8% (inactive)
COc1ccc2[nH]c(=O)c(CN(CCO)S(=O)(=O)c3ccc4c(c3)OCCO4)cc2c1,539,-7.5% (inactive),7.9% (inactive),105,24.9% (inactive),98.9,-0.555 (inactive),-5.3e-05 (inactive),0.00253 (inactive),9.42% (inactive),11.8% (inactive)
